Earlier results in PubChem BioAssay AID977611.
Hit rate of the full screen: of about 3,900 compounds, about 3,900 (100%) were called active. The limit is not given here; nearly all actives have Kd up to about 4200 µM. So high a share suggests a set chosen from earlier hits. Some of the results follow. Where a SMILES comes first, the peptide text is derived from it. Non-standard residues stand in square brackets, D forms with d. Square brackets hold non-standard residues; d marks the D form. Residues, ends and D or L forms follow the SMILES beside them. Peptide text beside a SMILES is read from it. [ ]: non-standard residue; d: D form. Orn(CH(NH2)2) = NC(N)NCCC[C@H](N)C(=O)O

Assay: PubChem AID 977611
Conditions: PDB protein-ligand complexes, literature Kd

Question: For `CCC1=CNN2C(NCc3ccc[n+]([O-])c3)CC(N3CCCC[C@H]3CCO)NC12` (some centres not stated), which Kd (protein: Bromodomain testis-specific protein, PDB entry 4kcx) is on record?
Answer: 37 µM (active)

Question: For `CCCCCCCC(=O)O[C@@H]1[C@@H](OC(=O)[C@@H](C)CC)[C@@H](C)[C@H]2[C@H]1[C@@](C)(OC(C)=O)C[C@H](O[C@@H](O)CCC)[C@@]1(O[C@H](O)CCC)[C@H]2O[C@@H](O)[C@@]1(C)O`, which Kd (protein: SERCA1a, PDB entry 4j2t) is on record?
Answer: 0.011 µM (active)

Question: Which Kd (protein: DNA polymerase III, PDB entry 1ok7) does the source give for `CC(C)C[C@H](NC(=O)CNC(=O)[C@H](CC(C)C)NC(=O)[C@@H](NC(=O)[C@H](CC(C)C)NC(=O)[C@H](CCC(N)=O)NC(=O)[C@@H](N)CCCNC(N)N)C(C)C)C(=O)O` (HELM PEPTIDE1{[NC(N)NCCC[C@H](N)C(=O)[*:2]].Q.L.V.L.G.L}$$$$V2.0) here?
Answer: 1.2 µM (active)

Question: With `CC[C@H](C)[C@H](NC(=O)[C@H](CC(=O)O)NC(=O)[C@H](CCC(=O)O)NC(=O)[C@H](CC(C)C)NC(=O)CNC(=O)[C@H](C)NC(=O)[C@H](C)N)C(=O)N[C@H](C(=O)N[C@@H](CCCNC(N)N)C(=O)N[C@@H](CCCCN)C(=O)N[C@@H](C)C(=O)N[C@@H](CC(C)C)C(=O)N[C@@H](CCSC)C(=O)NCC(=O)N[C@H](C=O)CO)[C@@H](C)CC` (H-AAGLEDII[Orn(CH(NH2)2)]KALMGS-aldehyde) as the compound, how does the Kd (protein: Glucocorticoid receptor, PDB entry 3h52) read?
Answer: 14 µM (active)

Question: For `CC[C@H](C)[C@H](NC(=O)[C@H](CCSC)NC(=O)CNC(=O)[C@H](CCCNC(N)N)NC(=O)[C@@H](N)CCC(N)=O)C(=O)O` (H-Q[Orn(CH(NH2)2)]GMI-OH), which Kd (protein: Response regulator aspartate phosphatase F, PDB entry 4i9c) is on record?
Answer: 3.1 µM (active)

Question: With `CSCC[C@H](NC(=O)[C@H](CC(C)C)NC(=O)[C@H](C)NC(=O)[C@@H](NC(=O)[C@H](CC(N)=O)NC(=O)[C@H](CO)NC(=O)CNC(=O)[C@H](CCCNC(N)N)NC(=O)[C@H](CCCNC(N)N)NC(=O)[C@H](CCC(=O)O)NC(=O)[C@H](CCC(N)=O)NC(=O)[C@H](CC(C)C)NC(=O)[C@@H](N)CCCNC(N)N)C(C)C)C(=O)N[C@@H](CC(C)C)C(=O)N[C@@H](CC(=O)O)C(=O)N[C@@H](CS)C(=O)O` (H-[Orn(CH(NH2)2)]LQE[Orn(CH(NH2)2)][Orn(CH(NH2)2)]GSNVALMLDC-OH) as the compound, how does the Kd (protein: Mitogen-activated protein kinase 1, PDB entry 2gph) read?
Answer: 5 µM (active)

Question: Which Kd (protein: Vacuolar protein sorting-associating protein 4B, PDB entry 2jqk) does the source give for `CC[C@H](C)[C@H](NC(=O)[C@H](CCC(=O)O)NC(=O)[C@H](CCC(=O)O)NC(=O)[C@@H](N)CC(=O)O)C(=O)N[C@@H](CCC(=O)O)C(=O)N[C@@H](CCCNC(N)N)C(=O)N[C@@H](CCC(N)=O)C(=O)N[C@@H](CC(C)C)C(=O)N[C@@H](CCCCN)C(=O)N[C@@H](C)C(=O)N[C@@H](CC(C)C)C(=O)NCC(=O)N[C@H](C(=O)N[C@@H](CC(=O)O)C(=O)O)C(C)C` (H-DEEIE[Orn(CH(NH2)2)]QLKALGVD-OH) here?
Answer: 402 µM (active)

Question: Which Kd (protein: BCL-XL, PDB entry 1bxl) does the source give for `CC[C@H](C)[C@H](NC(=O)[C@H](C)NC(=O)[C@H](CC(C)C)NC(=O)[C@H](CCC(N)=O)NC(=O)[C@H](CCCNC(N)N)NC(=O)CNC(=O)[C@@H](NC(=O)[C@H](CCC(N)=O)NC(=O)CN)C(C)C)C(=O)N[C@H](C(=O)NCC(=O)N[C@@H](CC(=O)O)C(=O)N[C@@H](CC(=O)O)C(=O)N[C@H](C(=O)N[C@@H](CC(N)=O)C(=O)N[C@@H](CCCNC(N)N)C(=O)O)[C@@H](C)CC)[C@@H](C)CC` here?
Answer: 0.34 µM (active)

Question: With `CSCC[C@H](NC(=O)CNC(=O)[C@H](C)NC(=O)[C@@H](N)CCC(=O)O)C(=O)N[C@H](C(=O)N[C@@H](CC(C)C)C(=O)NCC(=O)N[C@@H](C)C(=O)N[C@@H](CCCNC(N)N)C(=O)N[C@@H](CCCCN)C(=O)N[C@@H](CC(C)C)C(=O)N[C@@H](CCCCN)C(=O)N[C@@H](CCCCN)C(=O)N[C@@H](CC(C)C)C(=O)NCC(=O)O)[C@@H](C)O` (H-EAGMTLGA[Orn(CH(NH2)2)]KLKKLG-OH) as the compound, how does the Kd (protein: Importin subunit alpha-2, PDB entry 3btr) read?
Answer: 5 µM (active)

Question: Which Kd (protein: Regulatory Domain of Human Cardiac Troponin C and Ca2+, PDB entry 2krd) does the source give for `CC[C@H](C)[C@H](NC(=O)[C@@H](N)CCCNC(N)N)C(=O)N[C@@H](CO)C(=O)N[C@@H](C)C(=O)N[C@@H](CC(=O)O)C(=O)N[C@@H](C)C(=O)N[C@@H](CCSC)C(=O)N[C@@H](CCSC)C(=O)N[C@@H](CCC(N)=O)C(=O)N[C@@H](C)C(=O)N[C@@H](CC(C)C)C(=O)N[C@@H](CC(C)C)C(=O)NCC(=O)N[C@@H](C)C(=O)N[C@@H](CCCNC(N)N)C(=O)N[C@@H](C)C(=O)N[C@@H](CCCCN)C(=O)O` (H-[Orn(CH(NH2)2)]ISADAMMQALLGA[Orn(CH(NH2)2)]AK-OH) here?
Answer: 2000 µM (active)

Question: What about the Kd (protein: human Cardiac Troponin-C(cNTnCCa2+), PDB entry 1mxl) of the same compound?
Answer: 154 µM (active)

Question: Which Kd (protein: Chitinase A, PDB entry 3arw) does the source give for `COc1ccc2c(c1OC)CN(C)c1c-2ccc2cc3c(cc12)OCO3` here?
Answer: 0.7 µM (active)

Question: Which Kd (protein: Pantothenate synthetase (T2A, E77G mutation), PDB entry 4de5) does the source give for `O=C(O)[C@@H]1COc2ccccc2O1` here?
Answer: 700 µM (active)

Question: And the Kd (protein: Pantothenate synthetase (T2A, E77G mutation), PDB entry 4g5f)?
Answer: 900 µM (active)

Question: For `CC(C)C[C@H](NC(=O)[C@H](CCCNC(N)N)NC(=O)[C@H](CCC(N)=O)NC(=O)[C@H](Cc1ccc(O)cc1)NC(=O)[C@@H](N)CC(=O)O)C(=O)O` (H-DYQ[Orn(CH(NH2)2)]L-OH), which Kd (protein: AP-3 complex subunit mu-1, PDB entry 4ikn) is on record?
Answer: 14 µM (active)

Question: For `CC(C)C[C@H](NC(=O)[C@H](CCC(N)=O)NC(=O)[C@H](CS)NC(=O)[C@H](CO)NC(=O)[C@@H](N)CC(C)C)C(=O)N[C@@H](Cc1ccc(O)cc1)C(=O)N[C@@H](CCC(N)=O)C(=O)N[C@@H](CCCNC(N)N)C(=O)O` (H-LSCQLYQ[Orn(CH(NH2)2)]-OH), which Kd (protein: Thymidylate synthase, PDB entry 3n5e) is on record?
Answer: 0.151 µM (active)

Question: Which Kd (protein: p300/CBP-associated factor (PCAF), PDB entry 1jm4) does the source give for `CC(=O)NCCCC[C@H](NC(=O)[C@H](CCCNC(N)N)NC(=O)CNC(=O)[C@H](Cc1ccc(O)cc1)NC(=O)[C@@H](N)CO)C(=O)N[C@@H](CCCCN)C(=O)N[C@@H](CCCNC(N)N)C(=O)N[C@@H](CCCNC(N)N)C(=O)N[C@@H](CCC(N)=O)C(=O)N[C@@H](CCCNC(N)N)C(=O)N[C@@H](CS)C(=O)O` (H-SYG[Orn(CH(NH2)2)]K(Ac)K[Orn(CH(NH2)2)][Orn(CH(NH2)2)]Q[Orn(CH(NH2)2)]C-OH) here?
Answer: 10 µM (active)
